Screening results from PubChem.
hNpr1 antagonist – human Npr1 receptor antagonism | P16066 | 76,000 tested, 1.6% active | HEK293 hNpr1 GloSensor cGMP, ANP-stimulated luminescence | Potency, µM (highest dose often 46.3 µM), for the others: at the highest dose activity change, negative = inhibition, most hits filed as inhibitors; calls by dose curve; further: nearly all actives have a fitted effect of over 60% in size
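Compound pre-incubated 30 min at room temperature on GloSensor-loaded HEK293 cells stably carrying hNpr1 and the pGS-40F cGMP biosensor. Stimulation uses hNppA at 0.1 nM final; luminescence is taken at baseline and 20 min post-agonist.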
Luciferase inh – blocks purified firefly luciferase enzyme activity. P08659. purified P. pyralis luciferase, luminescence, biochemical. Potency, µM (highest dose often 115 µM), most hits filed as inhibitors. 76,000 tested, 2.5% active; further: nearly all actives have a fitted effect of over 65% in size
Target sequence (P08659 whole entry, looked up): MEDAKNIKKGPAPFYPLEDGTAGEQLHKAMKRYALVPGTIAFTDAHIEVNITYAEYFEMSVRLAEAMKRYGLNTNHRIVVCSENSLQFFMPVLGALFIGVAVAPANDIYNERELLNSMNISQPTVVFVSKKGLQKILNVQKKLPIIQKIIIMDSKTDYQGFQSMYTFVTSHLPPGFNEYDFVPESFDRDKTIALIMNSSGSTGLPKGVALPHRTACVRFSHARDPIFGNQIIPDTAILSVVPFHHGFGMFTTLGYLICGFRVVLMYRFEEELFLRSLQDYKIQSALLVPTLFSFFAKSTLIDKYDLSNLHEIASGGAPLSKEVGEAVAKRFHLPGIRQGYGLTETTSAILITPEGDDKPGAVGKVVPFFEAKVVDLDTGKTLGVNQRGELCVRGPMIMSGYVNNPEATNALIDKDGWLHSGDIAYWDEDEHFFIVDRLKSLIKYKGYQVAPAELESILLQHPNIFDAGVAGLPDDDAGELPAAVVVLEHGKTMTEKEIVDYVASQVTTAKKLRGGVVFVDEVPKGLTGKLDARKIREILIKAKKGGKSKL
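Luminescence read by CCD imaging after purified firefly luciferase (10nM final) was added to substrate buffer holding 10uM D-luciferin and 10uM ATP, pH 7.5, pre-dosed with compound.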
HEK293 tox – cytotoxic compounds in HEK 293 cells. HEK 293 viability, ATP luminescence (CellTiter-Glo), 48-72 h. Potency, µM (series often up to 115 µM), for the others: at the highest dose activity change, negative = cytotoxicity, most hits filed as inhibitors. 94,000 tested, 6.6% active; further: nearly all actives have a fitted effect of over 60% in size
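qHTS cytotoxicity; HEK 293, 250 cells/well; compound pinned; 48 or 72 hr, 37 degree Celsius, 5% CO2, 95% humidity; CellTiter-Glo, 10 min RT; luminescence (ATP).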
NIH3T3 tox – kills NIH 3T3 cells; 94,000 tested, 4.3% active; NIH 3T3 viability, CellTiter-Glo ATP luminescence, 48-72 h; Potency, µM (titrated, usually from 96.7 µM), without a hit: at the top dose activity change, negative = cytotoxicity, most hits filed as inhibitors; further: nearly all actives have a fitted effect of over 55% in size
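ATP-dependent luminescence (CellTiter-Glo) served as the viability signal for NIH 3T3 cells treated with compound for 48 or 72 hr at 37 °C.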
GPT2 inh – GPT2 alanine aminotransferase inhibition; 100,000 tested, 0.25% active; Potency, µM (doses to about 57.7 µM), for inactives: top-dose activity change, negative = inhibition, actives largely listed as inhibitors; AID 1671188; Q8TD30; Recombinant GPT2, coupled pyruvate oxidase/HRP Amplex Red fluorescence; further: nearly all actives have a fitted effect of over 60% in size
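Recombinant GPT2 (10ng/uL) with 250uM a-KG and 2mM L-alanine, 30 min at room temperature, in HEPES pH 7.5 buffer. Pyruvate detected by pyruvate oxidase/HRP/Amplex Red fluorescence after 30 min in the dark; AOA (50uM) as positive control.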
The depositor's hits bear a star; [ ] = remark or other dose. Sampled rows, rich in hits. Any-hit rate of the full collection: about 10%. Unless noted, the call rests on the fitted dose curve; in most records, active means well fitted curve in the direction sought with a large enough effect; inconclusive means small, poorly fitted or top-dose-only effect, or another doubt; inactive means no such curve, though single readings can be large; an effect the other way counts as inactive or inconclusive. On the % scale 0 is the no-effect control and ±100 the full control effect; potency means the concentration at half of the fitted maximal effect.

How did Cc1ccccc1N1CCN(C(=O)c2cc3n(n2)CC(c2ccc(Cl)cc2)OC3)CC1 (centres undefined) do in these assays?
hNpr1 antagonist: inconclusive; Luciferase inh: inactive; HEK293 tox: inconclusive; NIH3T3 tox: inconclusive; GPT2 inh: -33%

How did CCCn1cc(-c2ccnc(NC3CCN(Cc4cccnc4)CC3)n2)c(C)n1 do in these assays?
hNpr1 antagonist: inconclusive; Luciferase inh: inactive; HEK293 tox: 28µM*; NIH3T3 tox: inconclusive; GPT2 inh: 4%

What do the screens show for `O=C1COc2ccc(-c3ccc(F)cc3)nc2CN1Cc1ccccc1F`?
hNpr1 antagonist: -22%[70.6 µM]; Luciferase inh: inactive; HEK293 tox: 100µM*; NIH3T3 tox: inconclusive; GPT2 inh: 0%[88.5 µM]

What do the screens show for `O=C(NCC(F)(F)F)C1CCCCN1Cc1ccc(-c2ccsc2)cc1` (centres undefined)?
HEK293 tox: inconclusive; NIH3T3 tox: -30%; GPT2 inh: -34%

Results for O=C(NC1CCCCCCC1)c1ccc(Cn2ccn3nc4c(c3c2=O)CCCC4)cc1 ?
hNpr1 antagonist: -18%; Luciferase inh: inactive; HEK293 tox: 32µM*; NIH3T3 tox: inconclusive; GPT2 inh: -8%

How did COc1ccc(CN(C)CC2CCN(CCc3ccc(F)cc3)CC2)cc1Cn1cccn1 do in these assays?
hNpr1 antagonist: -3%; Luciferase inh: inactive; HEK293 tox: 28µM*; NIH3T3 tox: 40µM*; GPT2 inh: inactive

What do the screens show for `COc1ccccc1-c1ccnc(N[C@H]2CO[C@H]3[C@@H]2OC[C@@H]3NS(=O)(=O)c2cccc3cccnc23)n1`?
hNpr1 antagonist: 6%; Luciferase inh: inactive; HEK293 tox: -19%; NIH3T3 tox: -23%; GPT2 inh: -6%

Results for COc1ccccc1CCC(=O)N1CCN(c2cc(-c3ccccc3)[nH]n2)CC1 ?
hNpr1 antagonist: -13%; Luciferase inh: inactive; HEK293 tox: inconclusive; NIH3T3 tox: inconclusive; GPT2 inh: -11%

What do the screens show for `COc1ccc(Nc2cnc3ccc(-c4cccc(CO)c4)nn23)cc1OC`?
hNpr1 antagonist: -15%[70.6 µM]; Luciferase inh: inconclusive; HEK293 tox: inconclusive; NIH3T3 tox: inconclusive; GPT2 inh: -2%[88.5 µM]

How did O=C(CCc1ccc(-c2ccc(Cl)cc2)[nH]1)N[C@@H]1C[C@@H]2OCC[C@@H]21 do in these assays?
hNpr1 antagonist: -19%; Luciferase inh: inactive; HEK293 tox: 79µM*; NIH3T3 tox: inconclusive; GPT2 inh: inactive

Results for CN1C[C@@H](NC(=O)Nc2ccc(C(F)(F)F)cc2)C[C@H]1c1nc(-c2ccc(Cl)cc2)no1 ?
hNpr1 antagonist: inconclusive; Luciferase inh: inactive; HEK293 tox: 20µM*; NIH3T3 tox: 8.9µM*; GPT2 inh: 0%

How did O=C(NCc1cccc(C(F)(F)F)c1)c1ccc2nnc(-c3cc(C(F)(F)F)cc(C(F)(F)F)c3)n2c1 do in these assays?
HEK293 tox: 14µM*; NIH3T3 tox: 20µM*; GPT2 inh: -11%

How did O=C(NCc1ccccc1)c1ccc2nnc(-c3cccc(C(F)(F)F)c3)n2c1 do in these assays?
HEK293 tox: 35µM*; NIH3T3 tox: inconclusive; GPT2 inh: inactive

Results for CC(C)CNC(=O)c1cc(-c2cccnc2)nc2c1cnn2C ?
HEK293 tox: inconclusive; NIH3T3 tox: inconclusive; GPT2 inh: -8%[88.5 µM]

Results for CCC1c2nccn2CCCN1C(=O)Cn1c(=O)oc2ccccc21 (centres undefined) ?
hNpr1 antagonist: 3%; Luciferase inh: inactive; HEK293 tox: -10%; NIH3T3 tox: -19%; GPT2 inh: inactive

Results for Cn1cncc1C(=O)N1C[C@@H](COCC2CC2)[C@H](c2ccccn2)C1 ?
hNpr1 antagonist: -1%; Luciferase inh: inactive; HEK293 tox: inactive; NIH3T3 tox: -3%; GPT2 inh: 4%

What do the screens show for `O=C(NCCCc1ccccc1)c1n[nH]c2c1CN(C(=O)c1cccc(Cl)c1)CC2`?
HEK293 tox: inconclusive; NIH3T3 tox: 35µM*; GPT2 inh: 1%

How did O=C(CC1CCCC1)N1CCC2(CC1)CC(N(Cc1ccc(F)cc1)C1CC1)CCO2 (centres undefined) do in these assays?
hNpr1 antagonist: -22%; Luciferase inh: inactive; HEK293 tox: 45µM*; NIH3T3 tox: inconclusive; GPT2 inh: 5%
